Laboratory results reported in PubChem BioAssay.
Several values for one entry are separate records, joined by “and”; a condition that tells them apart may be missing. Identical values can stand only once. Inconclusive results are not listed. Activity calls are given as the source filed them.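 The calls were made as follows, unless noted: active = normalized viability below 100% at a tested concentration; inactive = the rest.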

Experiments:
[1] = viability loss in pontine glioma line – cell-based, SU-DIPG-XIII, MIPE4.0, CellTiter-Glo, qHTS, dose response (AID 1347061; cut-off not given, nearly all actives have AC50 up to about 37 µM;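 also: cells exposed to compound for 48 hours before readout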); details: CellTiter-Glo ATP luminescence
[2] = viability loss in pontine glioma line – cell-based, JHH-DIPG-1, MIPE4.0, CellTiter-Glo, qHTS, dose response (AID 1347062; cut-off not given, nearly all actives have AC50 up to about 27 µM;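 as to AC50: cells exposed to compound for two days before readout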); details: JHH-DIPG-1 viability, CellTiter-Glo ATP luminescence
[3] = viability loss in pontine glioma line – cell-based, SU-DIPG-XXV, MIPE5.0, CellTiter-Glo, qHTS, dose response (AID 1347065; cut-off not given, nearly all actives have AC50 up to about 26 µM;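 also: cells exposed to compound for 48 hours before ATP readout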); details: CellTiter-Glo ATP luminescence
[4] = growth inhibition of DIPG cells – cell-based, MIPE4.0 library, CellTiter-Glo luminescence, qHTS (AID 1347066; cut-off not given, nearly all actives have AC50 up to about 30 µM;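 also: cells exposed to compound for 48 hours before readout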); details: SU-DIPG-VI viability, CellTiter-Glo ATP luminescence
[5] = growth inhibition of DIPG cells – cell-based, MIPE5.0 library, qHTS (AID 1347068; cut-off not given, nearly all actives have IC50 up to about 30 µM;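 as to IC50: cells exposed to compound for 48 hours before viability readout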); details: SU-DIPG-XXV viability
[6] = viability loss with induced miR-34 in A549 – imaging, A549 dox-inducible miR-34, nuclei and caspase counts, primary screen (AID 1347080;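 active = compounds whose cell count with miR-34 switched on is under 0.7 times the count with it off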); details: A549 miR-34 inducible, Hoechst nuclei count, 48 h
[7] = MELAS cybrid and Rieske KO viability enhancers – cell-based, MELAS cybrids, Rieske KO mouse fibroblasts, CellTiter-Glo, primary screen (AID 1508586;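 active = mean z-score across replicates of 1.96 or higher in either the MELAS or the Rieske mutant cell line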;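 also: z relative to plate mean and SD of compound and empty wells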); details: low glucose
[8] = drug combination growth inhibition, ovarian cancer – cell-based, oncology-focused library, rucaparib conditional, profiling panel (AID 1508598); details: patient-derived ovarian cancer cells, CellTiter-Glo viability, 144 h, stronger effect = lower value
[9] = viability loss in pontine glioma line – cell-based, SU-DIPG-XIII, MIPE5.0, CellTiter-Glo, qHTS, dose response (AID 1347064; cut-off not given, nearly all actives have AC50 up to about 23 µM;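 as to AC50: cells exposed to compound for 48 hours before the viability read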); details: CellTiter-Glo ATP luminescence
[10] = JHH-DIPG-1 glioma cell viability, MIPE5.0 library, CellTiter-Glo luminescence, qHTS (AID 1347067; cut-off not given, nearly all actives have AC50 up to about 26 µM;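 also: cells exposed to compound for 48 hours before readout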); details: JHH-DIPG-1 glioma viability, CellTiter-Glo ATP luminescence
[11] = compounds altering HSF1 focus formation in cells – imaging, Selleck Cancer Library (AID 1347162; in the data active = plate-normalised HSF1 focus index below about 0.46); details: human cells, HSF1 nuclear foci imaging, at 10 µM; SSMD: measured here: HSF1 foci SSMD mean; cell count: measured here: cell number; plate-normalised HSF1 focus index: stronger effect = lower value
[12] = stronger effect = lower value, cell number ratio, induced over uninduced
[13] = measured here: relative caspase fold change +Dox/-Dox
[14] = measured here: total cells with miR-34 induction, stronger effect = lower value
[15] = measured here: total cells without miR-34 induction
[16] = MELAS cybrid survival, CellTiter-Glo 48 h, stronger effect = higher value
[17] = Rieske KO mouse fibroblast survival, CellTiter-Glo 72 h

Cc1cccc(Nc2nc(-c3ccncc3)cs2)c1
outcome [1]: inactive | AC50 [2]: 20.9 µM (active) | AC50 [3]: 20.9 µM (active) | outcome [4]: inactive | outcome [5]: inactive | fold change [6, 12]: 0.988 (inactive) and 0.935 (inactive) | fold change [6, 13]: 0.542 and 0.911 | cell count [6, 14]: 4770 and 4650 | cell count [6, 15]: 4820 and 4970 | z-score [7, 16]: -0.247 (inactive) | z-score [7, 17]: 1.01 | viability ([8]; at 0.000305 µM, OCI-C5x cells, with rucaparib 10 µM, 100% = cells with rucaparib alone): 109% (inactive) | viability ([8]; at 0.000305 µM, OCI-C5x cells, without rucaparib): 111% (inactive) | viability ([8]; at 0.000305 µM, OCI-P5x cells, with rucaparib 20 µM, 100% = cells with rucaparib alone): 88.3% (active) | viability ([8]; at 0.000305 µM, OCI-P5x cells, without rucaparib): 86.6% (active) | viability ([8]; at 0.00122 µM, OCI-C5x cells, with rucaparib 10 µM, 100% = cells with rucaparib alone): 108% (inactive) | viability ([8]; at 0.00122 µM, OCI-C5x cells, without rucaparib): 108% (inactive) | viability ([8]; at 0.00122 µM, OCI-P5x cells, with rucaparib 20 µM, 100% = cells with rucaparib alone): 95.8% (active) | viability ([8]; at 0.00122 µM, OCI-P5x cells, without rucaparib): 93.7% (active) | viability ([8]; at 0.00488 µM, OCI-C5x cells, with rucaparib 10 µM, 100% = cells with rucaparib alone): 114% (inactive) | viability ([8]; at 0.00488 µM, OCI-C5x cells, without rucaparib): 106% (inactive) | viability ([8]; at 0.00488 µM, OCI-P5x cells, with rucaparib 20 µM, 100% = cells with rucaparib alone): 75.1% (active) | viability ([8]; at 0.00488 µM, OCI-P5x cells, without rucaparib): 94.9% (active) | viability ([8]; at 0.0195 µM, OCI-C5x cells, with rucaparib 10 µM, 100% = cells with rucaparib alone): 112% (inactive) | viability ([8]; at 0.0195 µM, OCI-C5x cells, without rucaparib): 112% (inactive) | viability ([8]; at 0.0195 µM, OCI-P5x cells, with rucaparib 20 µM, 100% = cells with rucaparib alone): 110% (inactive) | viability ([8]; at 0.0195 µM, OCI-P5x cells, without rucaparib): 89.5% (active) | viability ([8]; at 0.0781 µM, OCI-C5x cells, with rucaparib 10 µM, 100% = cells with rucaparib alone): 107% (inactive) | viability ([8]; at 0.0781 µM, OCI-C5x cells, without rucaparib): 108% (inactive) | viability ([8]; at 0.0781 µM, OCI-P5x cells, with rucaparib 20 µM, 100% = cells with rucaparib alone): 102% (inactive) | viability ([8]; at 0.0781 µM, OCI-P5x cells, without rucaparib): 101% (inactive) | viability ([8]; at 0.313 µM, OCI-C5x cells, with rucaparib 10 µM, 100% = cells with rucaparib alone): 115% (inactive) | viability ([8]; at 0.313 µM, OCI-C5x cells, without rucaparib): 106% (inactive) | viability ([8]; at 0.313 µM, OCI-P5x cells, with rucaparib 20 µM, 100% = cells with rucaparib alone): 104% (inactive) | viability ([8]; at 0.313 µM, OCI-P5x cells, without rucaparib): 95.3% (active) | viability ([8]; at 1.25 µM, OCI-C5x cells, with rucaparib 10 µM, 100% = cells with rucaparib alone): 129% (inactive) | viability ([8]; at 1.25 µM, OCI-C5x cells, without rucaparib): 115% (inactive) | viability ([8]; at 1.25 µM, OCI-P5x cells, with rucaparib 20 µM, 100% = cells with rucaparib alone): 101% (inactive) | viability ([8]; at 1.25 µM, OCI-P5x cells, without rucaparib): 98.4% (active) | viability ([8]; at 5 µM, OCI-C5x cells, with rucaparib 10 µM, 100% = cells with rucaparib alone): 157% (inactive) | viability ([8]; at 5 µM, OCI-C5x cells, without rucaparib): 136% (inactive) | viability ([8]; at 5 µM, OCI-P5x cells, with rucaparib 20 µM, 100% = cells with rucaparib alone): 82.2% (active) | viability ([8]; at 5 µM, OCI-P5x cells, without rucaparib): 110% (inactive)

COc1cc(Oc2ccnc3cc(OC)c(OC)cc23)ccc1NC(=O)NC(C)c1nccs1 (stereo unspecified)
outcome [1]: inactive | outcome [2]: inactive | outcome [9]: inactive | outcome [4]: inactive | outcome [10]: inactive | outcome [5]: inactive | SSMD [11]: 1.89 | cell count [11]: 6450 | plate-normalised HSF1 focus index [11]: 1.1 (inactive)

OCc1ccc(-c2nn(Cc3ccccc3)c3ccccc23)o1
outcome [1]: inactive | outcome [2]: inactive | outcome [4]: inactive | AC50 [10]: 23.5 µM (active) | outcome [5]: inactive | fold change [6, 12]: 0.905 (inactive) and 0.927 (inactive) and 0.926 (inactive) | fold change [6, 13]: 1.2 and 0.954 and 0.941 | cell count [6, 14]: 5070 and 1870 and 4400 | cell count [6, 15]: 5600 and 2020 and 4750

CC(C)(Cc1ccc2ccccc2c1)NC[C@@H](O)COc1cccc(Cl)c1C#N
outcome [1]: inactive | outcome [2]: inactive | AC50 [9]: 8.33 µM (active) | AC50 [3]: 10.5 µM (active) | AC50 [10]: 10.5 µM (active) | IC50 [5]: 13.2 µM (active)

Cc1cc(C(C)Nc2ccccc2)c2nc(N3CCOCC3)cc(=O)n2c1 (stereo unspecified)
outcome [1]: inactive | outcome [2]: inactive | outcome [4]: inactive | outcome [10]: inactive | outcome [5]: inactive | fold change [6, 12]: 0.85 (inactive) | fold change [6, 13]: 1.05 | cell count [6, 14]: 5530 | cell count [6, 15]: 6510 | z-score [7, 16]: -0.0991 (inactive) | z-score [7, 17]: 1.51

CN(C)/[N+]([O-])=N/Oc1cc(ON[N+](=O)N2CCN(C(=O)c3cc(Cc4n[nH]c(=O)c5ccccc45)ccc3F)CC2)c([N+](=O)[O-])cc1[N+](=O)[O-]
AC50 [1]: 20.9 µM (active) | AC50 [2]: 13.2 µM (active) | outcome [4]: inactive
